Several values for one entry are separate records, joined by “and”; a condition that tells them apart may be missing. Equal values may be shown once. Activity calls are given as the source filed them. The calls were made as follows: active = hit-call score of the fitted dose curve at least 0.9, where 1 is the maximum; inactive = score below 0.9.
read-out: Interleukin-1 alpha (IL1a), IL1A (gene 3552); assay: BSK_BE3C_IL1a: BioMAP Diversity Plus: BE3C Assay for Interleukin-1 alpha (IL1a) Biomarker Activity (AID 2283016); details: primary human bronchial epithelial cells; actives raise or lower the signal
Method: BSK_BE3C is a cell-based, multiplexed-readout assay that uses bronchial epithelial cell, a human lung primary cell, with measurements taken at 24 hours after chemical dosing in a 96-well plate.BSK_BE3C_IL1a is an assay component measured in the BSK_BE3C assay. It measures IL-1a antibody related to regulation of gene expression using ELISA technology.Data from the assay component BSK_BE3C_IL1a was analyzed into 1 assay endpoint. This assay endpoint, BSK_BE3C_IL1a, was analyzed with bidirectional fitting relative to DMSO as the negative control and baseline of activity. Using a type of binding reporter, gain or loss-of-signal activity can be used to understand changes in the signaling as they relate to the gene IL1A. Furthermore, this assay endpoint can be referred to as a primary readout, because this assay has produced multiple assay endpoints where this one serves a signaling function. To generalize the intended target to other relatable targets, this assay endpoint is annotated to the cytokine intended target family, where the subfamily is interleukins.
The levels of cell surface (or secreted, indicated by the prefix "s") biomarker endpoints were measured by ELISA. Overt cytotoxicity to cells in confluent adherent cultures (all systems other than the BT system) was assessed by measuring total protein levels using sulforhodamine B (SRB) staining in parallel cultures at the time of biomarker measurements, indicated as SRB endpoints. For proliferation assays for adherent cell types, individual cell types are cultured at sub-confluence and relative cell numbers quantified by SRB staining at time points optimized for each system (48 h: 3C and CASM3C systems; 72 h: BT and HDF3CGF systems; 96 h: SAg system). SRB was performed by staining cells with 0.1% SRB after fixation with 10% TCA and reading wells at 560 nm.Viability and proliferation of PBMC (T cells) was quantified by Alamar Blue reduction for the SAg and BT systems. For PBMC viability (referred to as PBMC Cytotoxicity within the assay endpoint names), cells were plated (75,000/well in a 96-well plate) and then chemical samples added for 1 h before addition of activators, SEB and TSST-1 (20 ng/mL final concentration each). Cells were incubated for 90 h. Then, Alamar Blue (20 uL/well) (Invitrogen, Cat DAL1100) was added for 6 h, and the plates were read with a fluorescence microplate reader at 546/580 nm (excitation/emission). For PBMC proliferation, cells were plated and activated as above but incubated for only 16 h prior to addition of Alamar Blue. Plates were read after 6 h.

Question: How did the outcome turn out when CN(C)CCC(c1ccc(Cl)cc1)c1ccccn1 (configuration not stated) was run?
Answer: The outcome was “inactive”.

Question: How did the outcome turn out when Cc1c(C(N)=O)cc([N+](=O)[O-])cc1[N+](=O)[O-] was run?
Answer: The outcome was “inactive”.

Question: Which outcome does the source give for COC(=O)/C=C\C(=O)OC here?
Answer: The outcome was “inactive”.

Question: How did the outcome turn out when CCCCC(CC)COC(=O)C=Cc1ccc(OC)cc1 (configuration not stated) was run?
Answer: Its outcome is “inactive”.

Question: Which AC50 does the source give for CCCCCCCCCC/C=C/C1CC(=O)OC1=O (configuration not stated) here?
Answer: The AC50 was 20 µM (active).

Question: Which AC50 does the source give for O=[N+]([O-])c1cc(S(=O)(=O)Nc2ccccc2)ccc1Nc1ccccc1 here?
Answer: Its AC50 is 24 µM (active) and 30.5 µM (active).

Question: Which outcome does the source give for CCC[Si](OC(C)=O)(OC(C)=O)OC(C)=O here?
Answer: The outcome was “inactive”.

Question: For COc1ccccc1Oc1c(NS(=O)(=O)c2ccc(C(C)(C)C)cc2)nc(-c2ncccn2)nc1OCCO, which outcome is on record?
Answer: The outcome was “inactive”.

Question: How did the outcome turn out when CC(C)C1OCCN1CCOC(=O)NCCCCCCNC(=O)OCCN1CCOC1C(C)C (configuration not stated) was run?
Answer: Its outcome is “inactive”.

Question: CN(C)c1ccc(C(c2ccccc2)c2ccc(N(C)C)cc2)cc1 was tested. Which AC50 did it give?
Answer: Its AC50 is 5.43 µM (active).

Question: For CCCCCCC(O)CCCCCCCCCCC(=O)OC (configuration not stated), which outcome is on record?
Answer: The outcome was “inactive”.

Question: With C1CN(CCOCCN2CCOCC2)CCO1 as the molecule, how does the outcome read?
Answer: The outcome was “inactive”.

Question: For Oc1cccc2ccccc12, which outcome is on record?
Answer: The outcome was “inactive”.

Question: How did the outcome turn out when Cc1cccnc1 was run?
Answer: Its outcome is “inactive”.

Question: How did the outcome turn out when O=C(C(=O)c1ccccc1)c1ccccc1 was run?
Answer: The outcome was “inactive”.

Question: How did the AC50 turn out when CCCCCCCCCCC1CO1 (configuration not stated) was run?
Answer: The AC50 was 31.5 µM (active).

Question: Which AC50 does the source give for OC(C(F)(F)F)(C(F)(F)F)C(O)(C(F)(F)F)C(F)(F)F here?
Answer: Its AC50 is 31.6 µM (active) and 31.3 µM (active).

Question: How did the outcome turn out when CCC(C)=NO was run?
Answer: Its outcome is “inactive”.

Question: For CN(C)Cc1cc(C(C)(C)C)c(O)c(C(C)(C)C)c1, which outcome is on record?
Answer: Its outcome is “inactive”.

Question: For CCCCCCCCCCCCCCCCCC[N+](C)(C)C, which AC50 is on record?
Answer: Its AC50 is 3.8 µM (active).

Question: Sc1nc2ccccc2s1 was tested. Which AC50 did it give?
Answer: Its AC50 is 0.0847 µM (active).

Question: Which AC50 does the source give for CC(C)CC(=O)CC(C)CC(C)C (configuration not stated) here?
Answer: The AC50 was 31.5 µM (active).

Question: Which outcome does the source give for CC[N+](CC)(CC(=O)Nc1c(C)cccc1C)Cc1ccccc1 here?
Answer: Its outcome is “inactive”.

Question: COc1ccc(C(=O)c2ccccc2O)c(O)c1 was tested. Which outcome did it give?
Answer: Its outcome is “inactive”.

Question: Which outcome does the source give for Cc1cc(-n2nc3ccc(Cl)cc3n2)c(O)c(C(C)(C)C)c1 here?
Answer: The outcome was “inactive”.

Question: Which outcome does the source give for CC[N+](CC)(CC(=O)Nc1c(C)cccc1C)Cc1ccccc1 (tested in a mixture with another compound) here?
Answer: Its outcome is “inactive”.

Question: With COc1cc(CNC(=O)CCCC/C=C/C(C)C)ccc1O as the molecule, how does the outcome read?
Answer: The outcome was “inactive”.

Source: PubChem BioAssay (EPA / NIEHS)
